Assay results published in the supplement of paper PMC10338343.
± gives the standard deviation. In all, about 8,200 sequences were measured (“pre-steady-state target cleavage rate”: median about 0.024, highest 2% from about 1.3 on). The full list was thinned out, with the highest values kept by preference.

Tested on: MIWI (PIWIL1) piRISC loaded with L1MC piRNA (30 nt)
Assay: pre-steady-state target cleavage rate (min^-1); MIWI and MILI are mouse PIWI proteins and EfPiwi is from a freshwater sponge; tags in brackets are library labels; higher = faster piRNA-guided slicing of the target
Conditions: guide: L1MC piRNA 5'p-UAACUAAAUACUAUGCAAGCUGUAGGUCCU
Outline: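 Using HEPES–potassium acetate buffer at 33 °C, 1 nM active affinity-purified piRISC with a single synthetic guide was mixed with 0.1 nM transcribed, DNA-blocked target RNA library for 0–8 or 0–960 min, with or without 500 nM GTSF1 partner protein. Uncleaved targets were sequenced and normalised to depth and to weakly complementary targets, and three trials were pooled with k3 capped at 0.0001 min^-1. A burst-and-steady-state fit gave the pre-steady-state cleavage rate.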

[1] = auxiliary factor: 500 nM mouse GTSF1
[2] = auxiliary factor: none (no GTSF1)

Sequence | pre-steady-state target cleavage rate [1] | pre-steady-state target cleavage rate [2]
UCCUGCUAACAGCUUGCAUAGUAUUUAGUUA | 0.617 ± 0.052 | 0.0487 ± 0.0083
UCCUGCUACGCUUGCAUAGUAUUUAGUUA | 1.12 ± 0.08 | 0.0532 ± 0.011
UCCUGGAUGAGCUUGCAUAGUAAUUAGAAA | 0.0194 ± 0.0086 | 
UGGACCUACAGAUUGCAUAGUAUUUAGUUA | 1.12 ± 0.11 | 0.042 ± 0.0077
UCCUGCUACAGCUUGCAUAGUAUAUUGUUA | 0.377 ± 0.037 | 0.0123 ± 0.0026
AGGACCUACACCUUGCAUAGUAUUUAGUAA | 0.838 ± 0.068 | 0.0538 ± 0.0089
AGGACCUAGAGCUUGCAUAGUUUUUAGUUA | 0.343 ± 0.023 | 0.0238 ± 0.0061
UCGACCUACAGGCUUGCAUAGUAUUUAGUUA | 1.07 ± 0.045 | 0.07 ± 0.011
UGGUCCUUCAGCUUGCAUAGUAUUUAGUUA | 1.22 ± 0.059 | 0.0643 ± 0.011
UCCUGCUACACCUUGCAUAGUAUUUACAAA | 0.245 ± 0.056 | 
UCCUGCUAGAGCUUGCAUAGUAUUUACAAA | 0.186 ± 0.047 | 
UCCUGGUACAGCUUGCAUAGUAAAUUCAAA | 0.00975 ± 0.0053 | 
UCCUGGAGCAGCUUGCAUAGUAUUUAGUUA | 1.13 ± 0.044 | 0.0692 ± 0.013
UCCACCUUCAGCUUGCAAAGUAUUUAGUUA | 1.17 ± 0.038 | 0.0305 ± 0.0063
UCCUGGUACAGCUUGGAUAGUAUUUAGUAA | 0.421 ± 0.095 | 0.0149 ± 0.0041
UCCUGGUUGUGCUUGCAUAGUAUUUAGUUA | 0.584 ± 0.032 | 0.0455 ± 0.0097
UGGACCUACAGCUUGGAUAGUAUUUAGUAA | 0.851 ± 0.062 | 0.0355 ± 0.006
UCGUCCUACAGCUUGCAAAGUAUUUAGUUA | 1.3 ± 0.032 | 0.0388 ± 0.0068
UGGACCUACGGCUUGCAUAGUAUUUAGUUA | 1.44 ± 0.1 | 0.0662 ± 0.013
UCCUGGUACAGCUUGCAUAGUAUUUAGAUUA | 0.179 ± 0.046 | 0.0165 ± 0.0061
UCCUGGUACAGGUUGCAUAGUAUUUACUUA | 0.125 ± 0.035 | 0.00733 ± 0.003

Sequence | pre-steady-state target cleavage rate [1] | pre-steady-state target cleavage rate [2]
AGGACCUACAGCUAGCAUAGUAUUUAGAAA | 0.571 ± 0.066 | 0.00411 ± 0.0025
UCCACCUACUGCUUGCUUAGUAUUUAGUUA | 0.816 ± 0.029 | 0.0276 ± 0.0058
UCCUCUACAGCUUGCAUAGUAUUUAGUUA | 1.34 ± 0.047 | 0.0659 ± 0.011
UCGACCUACAGCUUGCUUAGUAUAUAGUUA | 0.879 ± 0.063 | 0.0168 ± 0.004
UGGAGGUACAGCUUGCAUAGUAUUUAGUUA | 1.35 ± 0.064 | 0.0828 ± 0.015
UCCUGGAAGAGCUUGCAUAGUAUUUACAAA | 0.0945 ± 0.02 | 
UCGACCCUACAGCUUGCAUAGUAUUUAGUUA | 1.33 ± 0.061 | 0.0734 ± 0.012
UCCUGGAUGUCCUUGCAUAGUAUUGAGUUA | 0.142 ± 0.031 | 0.00653 ± 0.0024
AGGUCCAACAGCUUGCAUAGUAUUUAGUUA | 1.5 ± 0.04 | 0.0907 ± 0.014
UCCUGGAACAGCUUGCAUAGUUUAUAGUUA | 0.0662 ± 0.011 | 0.0101 ± 0.003
UCCUGGUUGAGCUUGCAUAGUAUUUAGAAA | 0.135 ± 0.024 | 0.00555 ± 0.0033
UGGACCUACAGCCUUGCAUAGUAUUUAGUUA | 1.21 ± 0.081 | 0.0496 ± 0.0085
UCCACCUACAGCUUGGAUAGUAUUUAGUUA | 1.44 ± 0.056 | 0.0469 ± 0.0082
UCCUGGAUGAGCUUGCAUAGUAUUAUGUUA | 0.194 ± 0.027 | 0.0102 ± 0.0042
UGGACCUACAGCUUGCAUAGAAUUUUCAAA | 0.239 ± 0.048 | 
UCCUGCUACAGCUAGCAUAGAAUUUAGUUA | 0.528 ± 0.048 | 0.0108 ± 0.0032
UCGACCUCACAGCUUGCAUAGUAUUUAGUUA | 1.38 ± 0.05 | 0.0855 ± 0.017
UCGACCUACAGCUUGGUUAGUAUUUAGAAA | 0.224 ± 0.04 | 
UGGACCUAGUCCUUGCAUAGUAUUUACAAA | 0.0221 ± 0.0084 | 
UGGACCUACAGCUUGCUUAGUAUUUAGUAA | 1.03 ± 0.073 | 0.0335 ± 0.0097
AGCACCUACAGCUUGCAUAGUAUUUACUUA | 1.4 ± 0.24 | 

Sequence | pre-steady-state target cleavage rate [1] | pre-steady-state target cleavage rate [2]
UCCUGCUACAGCUUGCAUUAGUAUUUAGUUA | 0.0188 ± 0.0083 | 
UCCUGGAUCAACUUGCAUAGUAUUUAGUUA | 1.01 ± 0.051 | 0.0248 ± 0.0054
UGGACCAACAGCUUGCAUAGUAUUUACUUA | 0.299 ± 0.018 | 0.0367 ± 0.0063
UCGACGAUCAGCUUGCAUAGUAUUUAGUAA | 1.05 ± 0.063 | 0.048 ± 0.011
UCCUGCUACAGCUUGCAUAGUAUUUUAGUUA | 0.817 ± 0.067 | 0.0107 ± 0.0028
UCCACCUACAGCUCGCAUAGUAUUUAGUUA | 1.11 ± 0.043 | 0.0579 ± 0.012
UGGACGUACAGCUUGCAUAGUAUUUAGUUA | 1.26 ± 0.051 | 0.0691 ± 0.012
UGGACCAUCAGCUUGCAUAGUAUUUAGUAA | 1.05 ± 0.053 | 0.0577 ± 0.013
UGGACCUACUGCAUGCAUAGUAUUUAGUUA | 1.27 ± 0.08 | 0.0325 ± 0.0061
UCCUCCUCACAGCUUGCAUAGUAUUUAGUUA | 1.49 ± 0.064 | 0.0662 ± 0.014
UGGACGUACAGCUUGCAUAGUAAUUAGUUA | 0.725 ± 0.048 | 0.0371 ± 0.0089
UCCUGGAACAGCUUGCAUAGUAUUUAGAUA | 0.406 ± 0.042 | 0.0172 ± 0.0058
AGGACCUACAGCUUGCUAUAGUAUUUAGUUA | 0.137 ± 0.037 | 
UCCUGGUACAGCUUGCAUAGUUAAUAGAAA | 0.023 ± 0.0089 | 
AGGACCUACAGGUAGCAUAGUAUUUAGUUA | 1.04 ± 0.054 | 0.00995 ± 0.0022
UCGACCUUCAGCUUGCAUAGUAUUUAGUUA | 1.51 ± 0.047 | 0.0696 ± 0.012
AGGAGCUACAGGUUGCAUAGUAUUUAGUUA | 1.17 ± 0.075 | 0.0502 ± 0.0084
UGGACCUACAGUUGCAUAGUAUUUAGUUA | 1.06 ± 0.094 | 0.00944 ± 0.0032
UCGACCUACAGCUUGCAUGGUAUUUAGUUA | 1.73 ± 0.084 | 0.0512 ± 0.011
UCGACCUACAGCUUGCAAAGUAUUUACAAA | 0.33 ± 0.035 | 0.00465 ± 0.002
